{"source": "PubChem BioAssay (Tox21)", "note": "Inconclusive results are not listed. Values without a mark were called inactive. Calls follow the shape of the dose curve; as a rule, active = well fitted cell-killing curve with a large enough effect in the repeat runs; inconclusive = weak or mixed curves; inactive = flat fitted curve, though single readings scatter. % is scaled to controls: 0 for no effect and ±100 for the full control effect."}
{"test": "qHTS assay to identify small molecule antagonists of the estrogen related receptor (ERR) signaling pathway from Tox21 library - cell viability counter screen (AID 1224834); also: nearly all actives have a fitted effect of over 30% in size", "details": "ERR reporter cells viability, CellTiter-Fluor, 17.5 h; series mostly up to 92.4 µM; viability change, negative = cytotoxic: at the top concentration", "source_text": "National Center for Advancing Translational Sciences [NCATS]\nNIH Chemical Genomics Center [NCGC]\nU.S. Environmental Protection Agency [EPA]\nNational Institutes of Environmental Health Sciences [NIEHS]\nNational Toxicology Program [NTP]\nU.S. Food and Drug Administration [FDA]\nEstrogen related receptors (ERRs), the first orphan nuclear receptors discovered, play an important role in the control of cellular energy metabolism. ERRs are required for high-energy production in response to the environmental challenges. ERR-alpha was also identified as an adverse marker for breast cancer progression; ERR-alpha-positive tumors have a poor prognosis. To screen and to identify environmental compounds that perturb the ERR signaling pathways could provide valuable information for potential therapeutic or preventive measures in the treatment of metabolic disease. To differentiate true ERR antagonists or agonist from cytotoxic substances, the assay is multiplexed with cell viability assay.\nTox21 Assay Protocol Summary:\nThe ERR cells were dispensed at 2,000 cells/5 ul/well in 1536-well white plates using a Multidrop dispenser. After the assay plates were incubated at a 37 C/5% CO2 incubator for 6 hours, 23 nL of compounds dissolved in DMSO, positive and negative controls or DMSO only was transferred to the assay plate by a pin tool. The plates were incubated at 37 C for 17.5 hours. 1 ul/well of CellTiter-Fluor reagent was added into the assay plates using a Flying Reagent Dispenser. After 30-minute incubation at 37 C/5% CO2, the fluorescence intensity in the plates was measured using a ViewLux plate reader."}
{"smiles": "Cc1nc2ccc(Cl)cc2[nH]1", "viability change, negative = cytotoxic": "2.06%"}
{"smiles": "CCCCN(CCCC)CCCCCCN(CCCC)CCCC", "viability change, negative = cytotoxic": "3.38%"}
{"smiles": "c1coc(Cn2cccc2)c1", "viability change, negative = cytotoxic": "-2.16%"}
{"smiles": "CCCCCCCCCCCCCCCCN(C)C", "viability change, negative = cytotoxic": "0.965% [at 8.39 µM]"}
{"smiles": "CC(=O)c1ccc2ccc3ccccc3c2c1", "viability change, negative = cytotoxic": "0.883%"}
{"smiles": "CC/C=C\\CCOC(=O)c1ccccc1", "viability change, negative = cytotoxic": "6.74%"}
{"smiles": "NS(=O)(=O)c1cc2c(cc1C(F)(F)F)NCNS2(=O)=O", "viability change, negative = cytotoxic": "0.386% [at 42.5 µM]"}
{"smiles": "O=C1CCCc2c(O)cccc21", "viability change, negative = cytotoxic": "5.43% [at 42.5 µM]"}
{"smiles": "CN(C)CCC[C@@]1(c2ccc(F)cc2)OCc2cc(C#N)ccc21", "viability change, negative = cytotoxic": "-1.01% [at 42.5 µM]"}
{"smiles": "CC1(C)S[C@@H]2[C@H](NC(=O)Cc3ccccc3)C(=O)N2[C@H]1C(=O)O", "note": "(tested in a mixture with another compound)", "viability change, negative = cytotoxic": "-13.9% [at 42.5 µM]"}
{"smiles": "CC(=O)OCC(=O)[C@@]1(O)CC[C@H]2[C@@H]3CCC4=CC(=O)C=C[C@]4(C)[C@H]3[C@@H](O)C[C@@]21C", "viability change, negative = cytotoxic": "4.81% [at 42.5 µM]"}
{"smiles": "O=C(O)CCC(=O)Nc1ccc(S(=O)(=O)Nc2nccs2)cc1", "viability change, negative = cytotoxic": "4.35% [at 42.5 µM]"}
{"smiles": "NC(=O)CC[C@@H](N)C(=O)O", "viability change, negative = cytotoxic": "0.288% [at 42.5 µM]"}
{"smiles": "C=CC(C)(CCC=C(C)C)OC(=O)C(C)C", "note": "(stereo not given)", "viability change, negative = cytotoxic": "-3.6%"}
{"smiles": "CCNC(=O)C(C)OC(=O)Nc1ccccc1", "note": "(stereo not given)", "viability change, negative = cytotoxic": "2.55%"}
{"smiles": "C=CC(=O)OCCOCCOCC", "viability change, negative = cytotoxic": "0.0134%"}
{"smiles": "COc1ccc(Cl)cc1C", "viability change, negative = cytotoxic": "2.23%"}
{"smiles": "CCCCCC(CC)OC(=O)CCCOc1ccc(Cl)cc1Cl", "note": "(stereo not given)", "viability change, negative = cytotoxic": "7.19%"}
{"smiles": "N[C@H]1C(O)O[C@H](CO)[C@@H](O)[C@@H]1O", "note": "(stereo not given in full)", "viability change, negative = cytotoxic": "8.52% [at 42.5 µM]"}
{"smiles": "CN(C)CCc1c[nH]c2ccc(CS(=O)(=O)N3CCCC3)cc12", "viability change, negative = cytotoxic": "-6.11% [at 42.5 µM]"}
{"smiles": "CCCCS", "viability change, negative = cytotoxic": "4.57%"}
{"smiles": "CCCCC(O)/C=C(C)/C=C/C=C/C(=O)N1CCCC1=O", "note": "(stereo not given)", "viability change, negative = cytotoxic": "-2.38% [at 42.5 µM]"}
{"smiles": "COc1cc(S(N)(=O)=O)cc(C(=O)O)c1OC", "viability change, negative = cytotoxic": "0.0397% [at 42.5 µM]"}
{"smiles": "Cc1ccc2cccnc2c1", "viability change, negative = cytotoxic": "4.12%"}
{"smiles": "CCC(C)(C)C", "viability change, negative = cytotoxic": "1.07%"}
{"smiles": "O=C(O)P(=O)(O)O", "viability change, negative = cytotoxic": "2.67% [at 42.5 µM]"}
{"smiles": "O=c1c(O)c(O)c1=O", "viability change, negative = cytotoxic": "8.16%"}
{"smiles": "COC(=O)c1ccccc1Cl", "viability change, negative = cytotoxic": "-0.196%"}
{"smiles": "CC[C@@]1(c2ccccc2)NC(=O)N(C)C1=O", "viability change, negative = cytotoxic": "6.21% [at 42.5 µM]"}
{"smiles": "C/C=C(\\C)C=O", "viability change, negative = cytotoxic": "1.71%"}
{"smiles": "CC(=O)Nc1ccc(S(=O)(=O)Nc2cc(C)on2)cc1", "viability change, negative = cytotoxic": "5.31% [at 42.5 µM]"}
{"smiles": "C=CCCCCCCCCOC(C)=O", "viability change, negative = cytotoxic": "-2.31%"}
{"smiles": "N#CC1(N)CCCCC1", "viability change, negative = cytotoxic": "2.29%"}
{"smiles": "CCCC(=O)CC", "viability change, negative = cytotoxic": "4.01%"}
{"smiles": "CC(=O)O[C@@H]1CC2C3CCc4cc(OC(=O)c5ccccc5)ccc4C3CCC2(C)[C@H]1OC(C)=O", "note": "(stereo not given in full)", "viability change, negative = cytotoxic": "3.35% [at 42.5 µM]"}
{"smiles": "Clc1ccc2c(c1)Nc1ccccc1S2", "viability change, negative = cytotoxic": "0.673% [at 42.5 µM]"}
{"smiles": "CC(=O)OC1CCC(C(C)(C)C)CC1", "note": "(stereo not given)", "viability change, negative = cytotoxic": "4.23%"}
{"smiles": "CNCCc1ccccn1", "viability change, negative = cytotoxic": "0.275% [at 42.5 µM]"}
{"smiles": "CC(C)(O)c1ccc(C(C)(C)O)cc1", "viability change, negative = cytotoxic": "0.321%"}
{"smiles": "N=C(N)N", "viability change, negative = cytotoxic": "-1.53% [at 42.5 µM]"}
